The values that follow come from PubChem BioAssay (NCI).

Among the test systems are SR leukemia; RPMI-8226 leukemia; OVCAR-8 ovarian; OVCAR-5 ovarian; OVCAR-4 ovarian; SK-OV-3 ovarian; IGROV1 ovarian; OVCAR-3 ovarian; HS 578T breast; NCI/ADR-RES ovarian.
Assay in all cases: NCI-60 one-dose screen, 48 h (100 = growth as untreated, 0 = no growth, -100 = all killed)
Details in all cases: 10 µM unless noted

Compounds without any hit were thinned out: in the full panel of roughly 83,000, 20% have a hit.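 A percent growth of 40 corresponds to 60% growth inhibition; 0 means no net growth; -100 means all cells died. Active threshold: below 10.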 Unmarked numbers belong to inactive results. Calls of active or inactive are those of the source.

In the case of `O=C1/C(=C/c2ccc(-c3ccc(Br)cc3)o2)SC(=S)N1CCc1ccc(O)cc1`, the growth in the assay on SR leukemia is 19.2%; in the assay with RPMI-8226 leukemia, 75.7%; in the assay with OVCAR-8 ovarian it was 4.49% (active); in the assay with OVCAR-5 ovarian, 86%; in the assay with OVCAR-4 ovarian it was 38.3%; with SK-OV-3 ovarian, 76.2%. The growth is 45.2% in the assay on IGROV1 ovarian, 44.3% in the assay on OVCAR-3 ovarian, 59.7% in the assay with HS 578T breast and 81.7% in the assay with NCI/ADR-RES ovarian.
Turning to `O=C(Nc1cccc([N+](=O)[O-])c1)c1cc2ccccc2cc1O`, the growth is 48.6% in the assay on SR leukemia; -55.3% (active) with RPMI-8226 leukemia; 9.47% (active) in the assay on OVCAR-8 ovarian; 10.8% in the assay on OVCAR-5 ovarian; 15.6% with OVCAR-4 ovarian; -82% (active) with SK-OV-3 ovarian. The growth in the assay on IGROV1 ovarian was -2.54% (active); in the assay with OVCAR-3 ovarian it was -9.94% (active); in the assay with HS 578T breast it was 6.07% (active); with NCI/ADR-RES ovarian, -10.6% (active).
With `N#C/C(=C\c1ccc(Br)cc1)n1nnc2ccc(F)cc21`, the growth was -11.9% (active) in the assay on SR leukemia; -35.4% (active) in the assay on RPMI-8226 leukemia; 7.38% (active) with OVCAR-8 ovarian; 3.03% (active) with OVCAR-5 ovarian; 24.9% in the assay with OVCAR-4 ovarian; 51.6% with SK-OV-3 ovarian. Also, the growth in the assay with IGROV1 ovarian is -31.2% (active); in the assay with OVCAR-3 ovarian it was -45.3% (active); in the assay on HS 578T breast it was 3.56% (active); with NCI/ADR-RES ovarian, 1.62% (active).
As to `N#Cc1c(NC(=O)c2ccccc2)sc2c1CCC(=O)C2`, the growth was 7.72% (active) in the assay on SR leukemia; -2.69% (active) in the assay with RPMI-8226 leukemia; 14.5% in the assay with OVCAR-8 ovarian; 22.1% with OVCAR-5 ovarian; -64.9% (active) in the assay on OVCAR-4 ovarian; 64.7% with SK-OV-3 ovarian. Also, the growth in the assay with IGROV1 ovarian is 27.4%; in the assay with OVCAR-3 ovarian, -4.44% (active); in the assay with HS 578T breast, 23.3%; in the assay on NCI/ADR-RES ovarian, 5.57% (active).
As for `N#Cc1c(-c2ccc(Cl)cc2)nc(SCC(=O)NC2=NN=C(c3ccccc3)CS2)[nH]c1=O`, the growth in the assay on SR leukemia was 42.7%; in the assay with RPMI-8226 leukemia it was 73.5%; with OVCAR-8 ovarian it was 101%; with OVCAR-5 ovarian, 112%; in the assay on OVCAR-4 ovarian, 83.4%; in the assay on SK-OV-3 ovarian, 47.5%. Moreover, the growth in the assay with IGROV1 ovarian was 90.4%; with OVCAR-3 ovarian, 83.7%; in the assay on HS 578T breast, 93.7%; in the assay on NCI/ADR-RES ovarian, 86.7%.
As to `Cc1nc2sc(C(=O)Nc3ccccc3)c(N)c2cc1C(=O)c1ccccc1`, the growth in the assay on SR leukemia is 8.32% (active); with RPMI-8226 leukemia it was 38%; in the assay on OVCAR-8 ovarian it was 56%; in the assay with OVCAR-5 ovarian, 59%; in the assay with OVCAR-4 ovarian, 63%; in the assay with SK-OV-3 ovarian it was 4.72% (active). Moreover, the growth is 56.8% in the assay with IGROV1 ovarian, 29.2% in the assay on OVCAR-3 ovarian, 13% in the assay on HS 578T breast and 37.8% with NCI/ADR-RES ovarian.
Regarding `O=C1COCCN1c1ccc(Nc2nc(Cl)nc(OCc3cn(Cc4ccccc4)nn3)n2)cc1`, the growth in the assay with SR leukemia was 8.29% (active); in the assay with RPMI-8226 leukemia, 67.9%; in the assay with OVCAR-8 ovarian, 79.6%; in the assay with OVCAR-5 ovarian it was 105%; in the assay on OVCAR-4 ovarian, 83%; in the assay on SK-OV-3 ovarian, 88.8%. Besides, the growth was 62.6% with IGROV1 ovarian, 89.4% in the assay on OVCAR-3 ovarian, 85.3% in the assay on HS 578T breast and 101% in the assay on NCI/ADR-RES ovarian.
As to `CCc1nc2c(=O)[nH]cnc2o1`, the growth in the assay with SR leukemia is 92.8%; with RPMI-8226 leukemia, 109%; in the assay with OVCAR-8 ovarian it was 111%; in the assay with OVCAR-5 ovarian, 107%; with OVCAR-4 ovarian it was 96.2%; in the assay on SK-OV-3 ovarian it was 110%. The growth is 111% in the assay on IGROV1 ovarian, 111% in the assay on OVCAR-3 ovarian, 102% in the assay with HS 578T breast and 101% with NCI/ADR-RES ovarian.
`O=C(Nn1c2c(sc1=NCc1ccccc1)C(=O)c1ccccc1C2=O)c1cc2ccc1CCc1ccc(cc1)CC2`: the growth in the assay with SR leukemia is 48.3%; in the assay on RPMI-8226 leukemia it was 59%; in the assay with OVCAR-8 ovarian, 46.3%; in the assay with OVCAR-5 ovarian, 118%; in the assay with OVCAR-4 ovarian, 47.7%; in the assay with SK-OV-3 ovarian, 72.9%. Further, the growth was 53% in the assay with IGROV1 ovarian, 51.1% in the assay with OVCAR-3 ovarian, 72.2% with HS 578T breast and 64.3% with NCI/ADR-RES ovarian.
As for `Cc1oc(-c2ccc(Cl)cc2)nc1/C=C/C(=O)c1ccccc1`, the growth in the assay on SR leukemia was 93.7%; in the assay on RPMI-8226 leukemia, 90.9%; in the assay on OVCAR-8 ovarian, 98.7%; in the assay on OVCAR-5 ovarian, 115%; in the assay on OVCAR-4 ovarian, 79.4%; with SK-OV-3 ovarian, 100%. Further, the growth was 93% in the assay on IGROV1 ovarian, 97.5% with OVCAR-3 ovarian, 100% in the assay on HS 578T breast and 104% with NCI/ADR-RES ovarian.
For the molecule `O=C(Cc1ccccc1)Nc1nc(O)c(/C=C2\C(=O)C=Cc3ccccc32)s1`, the growth in the assay with SR leukemia was 104%; in the assay on RPMI-8226 leukemia, 106%; in the assay with OVCAR-8 ovarian, 97.5%; with OVCAR-5 ovarian, 104%; in the assay with OVCAR-4 ovarian, 100%; in the assay on SK-OV-3 ovarian, 83%. Moreover, the growth was 102% with IGROV1 ovarian, 102% in the assay on OVCAR-3 ovarian, 97.8% in the assay with HS 578T breast and 96.7% with NCI/ADR-RES ovarian.
Consider `Fc1cc2c(cc1Cl)N(c1ncnc3ccc(-c4cnc5[nH]ncc5c4)cc13)CC2`, for which the growth was 57.1% with SR leukemia; 60.3% with RPMI-8226 leukemia; 60.9% in the assay on OVCAR-8 ovarian; 38.4% in the assay on OVCAR-5 ovarian; 66.4% in the assay on OVCAR-4 ovarian; 50.8% in the assay on SK-OV-3 ovarian. The growth in the assay with IGROV1 ovarian is 13.2%; in the assay with OVCAR-3 ovarian it was 60.4%; in the assay with HS 578T breast it was 25.9%; in the assay with NCI/ADR-RES ovarian, 65.2%.
As to `CCn1c(=S)sc2c(Nc3ccc(F)cc3)nc(-c3cccnc3)nc21`, the growth with SR leukemia is 95.6%; in the assay on RPMI-8226 leukemia it was 88%; in the assay with OVCAR-8 ovarian, 43.7%; in the assay with OVCAR-5 ovarian, 85.8%; with OVCAR-4 ovarian, -12% (active); in the assay on SK-OV-3 ovarian it was 56.6%. Moreover, the growth in the assay on IGROV1 ovarian is 75.3%; in the assay on OVCAR-3 ovarian, 78.7%; in the assay on HS 578T breast it was 49%; in the assay with NCI/ADR-RES ovarian, 55.4%.
